The values below come from ChEMBL document CHEMBL2218924, “A broad activity screen in support of a chemogenomic map for kinase signalling research and drug discovery” (Biochem J, 2013).

Structures are written as SMILES.

Assay [1] has as its target Vascular endothelial growth factor receptor 3 (Homo sapiens) (UniProt P35916). To be noted: at 10 µM.
Assay [2] addresses Macrophage colony-stimulating factor 1 receptor (Homo sapiens) (UniProt P07333). The settings on record: at 1 µM.
The target is the same in assay [3]. To be noted: at 10 µM.
Assay [4] addresses Tyrosine-protein kinase Fyn (Homo sapiens) (UniProt P06241). To be noted: at 1 µM.
Assay [5] has the same target. The settings on record: at 10 µM.
Assay [6] has as its target T1, Mitogen-activated protein kinase kinase kinase kinase 2 (Homo sapiens) (UniProt Q12851).
T1 sequence (whole entry): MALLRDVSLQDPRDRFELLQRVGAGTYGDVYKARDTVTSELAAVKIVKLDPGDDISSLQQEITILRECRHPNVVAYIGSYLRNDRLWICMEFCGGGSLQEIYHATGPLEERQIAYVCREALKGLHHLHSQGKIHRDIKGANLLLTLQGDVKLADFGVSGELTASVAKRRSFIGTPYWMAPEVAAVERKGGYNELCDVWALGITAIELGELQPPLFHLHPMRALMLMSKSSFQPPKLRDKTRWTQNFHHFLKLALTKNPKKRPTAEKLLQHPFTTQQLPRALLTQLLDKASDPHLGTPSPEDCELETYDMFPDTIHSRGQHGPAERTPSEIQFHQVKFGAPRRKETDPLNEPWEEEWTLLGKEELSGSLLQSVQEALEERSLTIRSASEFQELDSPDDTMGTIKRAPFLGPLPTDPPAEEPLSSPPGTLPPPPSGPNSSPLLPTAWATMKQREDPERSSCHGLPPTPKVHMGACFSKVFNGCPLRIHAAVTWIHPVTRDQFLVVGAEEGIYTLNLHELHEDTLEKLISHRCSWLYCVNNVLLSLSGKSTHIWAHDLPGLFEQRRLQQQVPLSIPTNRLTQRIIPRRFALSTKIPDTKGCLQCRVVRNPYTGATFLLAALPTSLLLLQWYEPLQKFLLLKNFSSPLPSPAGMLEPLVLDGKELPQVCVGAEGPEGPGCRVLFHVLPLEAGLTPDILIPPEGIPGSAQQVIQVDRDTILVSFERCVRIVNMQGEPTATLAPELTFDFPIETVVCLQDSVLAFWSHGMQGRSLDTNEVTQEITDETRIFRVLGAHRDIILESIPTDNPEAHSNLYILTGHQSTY
The settings on record: at 1 µM.

The target of assay [7] is T1, Mitogen-activated protein kinase kinase kinase kinase 2 (Homo sapiens). The settings on record: at 10 µM.
The target of assay [8] is G protein-coupled receptor kinase 5 (Homo sapiens) (UniProt P34947). The settings on record: at 10 µM.
Assay [9] concerns the target G protein-coupled receptor kinase 6 (Homo sapiens) (UniProt P43250). The settings on record: at 10 µM.
The target in assay [10] is T2, Rhodopsin kinase GRK7 (Homo sapiens) (UniProt Q8WTQ7).
T2 sequence (whole entry): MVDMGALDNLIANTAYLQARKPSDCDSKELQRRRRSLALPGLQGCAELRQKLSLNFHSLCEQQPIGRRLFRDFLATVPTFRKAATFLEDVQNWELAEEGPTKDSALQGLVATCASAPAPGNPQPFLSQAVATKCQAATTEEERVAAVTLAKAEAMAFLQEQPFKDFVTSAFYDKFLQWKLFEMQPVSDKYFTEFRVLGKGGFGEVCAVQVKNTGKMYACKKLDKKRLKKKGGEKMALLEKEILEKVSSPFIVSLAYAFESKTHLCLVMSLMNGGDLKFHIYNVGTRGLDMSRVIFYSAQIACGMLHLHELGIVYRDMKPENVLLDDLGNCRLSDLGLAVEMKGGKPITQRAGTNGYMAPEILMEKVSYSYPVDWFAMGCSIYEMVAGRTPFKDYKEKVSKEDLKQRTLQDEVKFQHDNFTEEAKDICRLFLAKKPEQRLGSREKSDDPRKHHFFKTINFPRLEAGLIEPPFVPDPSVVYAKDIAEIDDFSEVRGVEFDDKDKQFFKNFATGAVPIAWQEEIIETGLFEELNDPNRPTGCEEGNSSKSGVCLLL
The settings on record: at 1 µM.

Assay [11] has as its target T2, Rhodopsin kinase GRK7 (Homo sapiens). To be noted: at 10 µM.
For assay [12], the target named is Glycogen synthase kinase-3 alpha (Homo sapiens) (UniProt P49840). To be noted: at 1 µM.
For assay [13] the target is unchanged. To be noted: at 10 µM.
Assay [14] deals with Glycogen synthase kinase-3 beta (Homo sapiens) (UniProt P49841). To be noted: at 1 µM.
Assay [15] shares this target. To be noted: at 10 µM.
Assay [16] addresses Homeodomain-interacting protein kinase 1 (Homo sapiens) (UniProt Q86Z02). To be noted: at 1 µM.
Assay [17] has the same target. To be noted: at 10 µM.
Assay [18] deals with Homeodomain-interacting protein kinase 2 (Homo sapiens) (UniProt Q9H2X6). To be noted: at 1 µM.
Assay [19] has the same target. The settings on record: at 10 µM.
In assay [20] the target is Homeodomain-interacting protein kinase 3 (Homo sapiens) (UniProt Q9H422). To be noted: at 1 µM.

Chain of Macrophage colony-stimulating factor 1 receptor (Homo sapiens) (P07333 whole entry): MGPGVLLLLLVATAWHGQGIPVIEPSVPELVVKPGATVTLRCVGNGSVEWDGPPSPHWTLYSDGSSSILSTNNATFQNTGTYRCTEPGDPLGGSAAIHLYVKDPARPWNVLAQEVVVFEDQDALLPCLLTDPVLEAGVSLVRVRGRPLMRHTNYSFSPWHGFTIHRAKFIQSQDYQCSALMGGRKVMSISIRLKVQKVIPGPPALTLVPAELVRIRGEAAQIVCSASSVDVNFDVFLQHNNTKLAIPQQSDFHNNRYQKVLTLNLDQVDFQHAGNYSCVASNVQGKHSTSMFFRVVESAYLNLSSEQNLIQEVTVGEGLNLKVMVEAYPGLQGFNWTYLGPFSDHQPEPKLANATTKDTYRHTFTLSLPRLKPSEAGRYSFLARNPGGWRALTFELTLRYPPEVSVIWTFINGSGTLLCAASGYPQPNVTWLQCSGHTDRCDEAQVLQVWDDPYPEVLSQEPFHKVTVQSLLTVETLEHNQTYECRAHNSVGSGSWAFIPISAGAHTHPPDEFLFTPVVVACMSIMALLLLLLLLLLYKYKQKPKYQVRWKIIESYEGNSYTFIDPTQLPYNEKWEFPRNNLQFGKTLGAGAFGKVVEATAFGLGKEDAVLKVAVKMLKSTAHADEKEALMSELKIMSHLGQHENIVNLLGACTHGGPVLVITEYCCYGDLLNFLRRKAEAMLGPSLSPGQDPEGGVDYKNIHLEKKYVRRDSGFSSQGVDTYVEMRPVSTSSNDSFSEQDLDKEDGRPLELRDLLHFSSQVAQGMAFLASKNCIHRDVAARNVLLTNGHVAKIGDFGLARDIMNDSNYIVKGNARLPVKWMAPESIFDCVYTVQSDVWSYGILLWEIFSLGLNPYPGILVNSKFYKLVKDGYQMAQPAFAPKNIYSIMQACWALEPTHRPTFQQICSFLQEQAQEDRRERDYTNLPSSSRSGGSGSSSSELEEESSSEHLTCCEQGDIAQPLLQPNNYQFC
Chain of Glycogen synthase kinase-3 alpha (Homo sapiens) (P49840 2-483 limits assumed): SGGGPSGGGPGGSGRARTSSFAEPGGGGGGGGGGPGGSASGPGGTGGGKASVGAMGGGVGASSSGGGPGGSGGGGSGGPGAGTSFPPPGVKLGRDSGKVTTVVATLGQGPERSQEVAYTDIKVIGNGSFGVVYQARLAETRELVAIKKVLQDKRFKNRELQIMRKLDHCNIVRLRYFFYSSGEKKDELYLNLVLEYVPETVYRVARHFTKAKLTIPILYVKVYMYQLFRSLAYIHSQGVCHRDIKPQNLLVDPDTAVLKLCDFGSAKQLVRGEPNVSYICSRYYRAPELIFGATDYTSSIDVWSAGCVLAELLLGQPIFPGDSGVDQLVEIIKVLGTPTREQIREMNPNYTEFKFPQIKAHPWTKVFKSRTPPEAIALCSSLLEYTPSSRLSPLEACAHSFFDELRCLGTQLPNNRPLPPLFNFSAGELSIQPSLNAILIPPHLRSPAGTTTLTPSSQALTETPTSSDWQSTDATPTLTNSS
Chain of Homeodomain-interacting protein kinase 1 (Homo sapiens) (Q86Z02 whole entry, looked up): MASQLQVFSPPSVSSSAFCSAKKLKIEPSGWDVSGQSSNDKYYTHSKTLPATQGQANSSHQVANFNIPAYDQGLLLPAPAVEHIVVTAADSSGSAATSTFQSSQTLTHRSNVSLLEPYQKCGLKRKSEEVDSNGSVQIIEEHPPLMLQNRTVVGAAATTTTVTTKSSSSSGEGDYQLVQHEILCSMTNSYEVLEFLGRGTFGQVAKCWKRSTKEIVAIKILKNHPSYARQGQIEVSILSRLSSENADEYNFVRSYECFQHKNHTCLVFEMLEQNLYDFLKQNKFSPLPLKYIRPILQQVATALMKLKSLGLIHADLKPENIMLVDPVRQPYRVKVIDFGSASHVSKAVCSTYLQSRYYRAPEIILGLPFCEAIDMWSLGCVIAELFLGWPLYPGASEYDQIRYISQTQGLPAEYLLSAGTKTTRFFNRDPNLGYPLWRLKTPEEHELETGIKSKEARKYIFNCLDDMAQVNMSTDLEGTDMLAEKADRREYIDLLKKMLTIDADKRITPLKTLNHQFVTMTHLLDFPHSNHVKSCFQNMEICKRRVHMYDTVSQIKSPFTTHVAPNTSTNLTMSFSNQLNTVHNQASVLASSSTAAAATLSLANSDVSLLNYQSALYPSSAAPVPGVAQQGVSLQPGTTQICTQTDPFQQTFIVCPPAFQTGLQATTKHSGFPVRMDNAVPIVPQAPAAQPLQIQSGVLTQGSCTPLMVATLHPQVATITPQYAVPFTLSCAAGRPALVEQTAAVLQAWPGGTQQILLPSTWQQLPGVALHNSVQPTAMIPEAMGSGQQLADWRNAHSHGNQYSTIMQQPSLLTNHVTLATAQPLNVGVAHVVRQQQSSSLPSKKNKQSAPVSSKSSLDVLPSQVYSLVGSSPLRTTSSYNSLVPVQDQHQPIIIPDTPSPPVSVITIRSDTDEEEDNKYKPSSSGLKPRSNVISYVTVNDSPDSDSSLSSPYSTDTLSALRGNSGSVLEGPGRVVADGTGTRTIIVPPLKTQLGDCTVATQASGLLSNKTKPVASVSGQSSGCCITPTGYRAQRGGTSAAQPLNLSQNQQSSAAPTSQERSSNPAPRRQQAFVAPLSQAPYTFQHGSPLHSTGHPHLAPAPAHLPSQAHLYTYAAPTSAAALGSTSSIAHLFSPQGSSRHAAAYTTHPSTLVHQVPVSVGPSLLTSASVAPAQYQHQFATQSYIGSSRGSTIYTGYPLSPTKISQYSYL
Chain of Glycogen synthase kinase-3 beta (Homo sapiens) (P49841 whole entry, looked up): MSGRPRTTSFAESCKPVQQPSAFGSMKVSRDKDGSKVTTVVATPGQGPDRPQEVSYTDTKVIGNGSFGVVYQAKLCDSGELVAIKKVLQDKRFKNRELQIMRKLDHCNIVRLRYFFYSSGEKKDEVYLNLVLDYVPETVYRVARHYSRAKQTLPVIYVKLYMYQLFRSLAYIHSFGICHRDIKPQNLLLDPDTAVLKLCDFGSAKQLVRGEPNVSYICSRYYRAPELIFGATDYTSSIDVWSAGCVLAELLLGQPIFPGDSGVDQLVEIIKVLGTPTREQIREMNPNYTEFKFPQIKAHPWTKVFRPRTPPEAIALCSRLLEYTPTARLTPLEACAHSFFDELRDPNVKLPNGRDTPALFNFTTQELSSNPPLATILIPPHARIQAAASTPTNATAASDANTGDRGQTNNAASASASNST
Chain of G protein-coupled receptor kinase 5 (Homo sapiens) (P34947 whole entry, looked up): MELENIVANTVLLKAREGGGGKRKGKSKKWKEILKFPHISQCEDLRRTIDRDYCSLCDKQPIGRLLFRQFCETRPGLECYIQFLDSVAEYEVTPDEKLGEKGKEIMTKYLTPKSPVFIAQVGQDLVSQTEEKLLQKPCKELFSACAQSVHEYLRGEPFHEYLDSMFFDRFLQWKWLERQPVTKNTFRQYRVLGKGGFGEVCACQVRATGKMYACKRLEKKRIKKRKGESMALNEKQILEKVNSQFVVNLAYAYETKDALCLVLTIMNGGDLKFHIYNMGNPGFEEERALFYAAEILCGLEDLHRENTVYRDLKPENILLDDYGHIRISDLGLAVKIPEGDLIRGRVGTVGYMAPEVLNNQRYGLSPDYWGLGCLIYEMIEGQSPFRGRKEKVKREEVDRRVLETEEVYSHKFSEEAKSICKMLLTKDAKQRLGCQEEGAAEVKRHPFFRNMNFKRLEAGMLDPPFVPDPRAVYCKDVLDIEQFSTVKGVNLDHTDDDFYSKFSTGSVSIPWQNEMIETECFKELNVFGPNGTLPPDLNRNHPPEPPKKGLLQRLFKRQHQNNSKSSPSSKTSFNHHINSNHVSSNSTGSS
Chain of Tyrosine-protein kinase Fyn (Homo sapiens) (P06241 2-537 limits assumed): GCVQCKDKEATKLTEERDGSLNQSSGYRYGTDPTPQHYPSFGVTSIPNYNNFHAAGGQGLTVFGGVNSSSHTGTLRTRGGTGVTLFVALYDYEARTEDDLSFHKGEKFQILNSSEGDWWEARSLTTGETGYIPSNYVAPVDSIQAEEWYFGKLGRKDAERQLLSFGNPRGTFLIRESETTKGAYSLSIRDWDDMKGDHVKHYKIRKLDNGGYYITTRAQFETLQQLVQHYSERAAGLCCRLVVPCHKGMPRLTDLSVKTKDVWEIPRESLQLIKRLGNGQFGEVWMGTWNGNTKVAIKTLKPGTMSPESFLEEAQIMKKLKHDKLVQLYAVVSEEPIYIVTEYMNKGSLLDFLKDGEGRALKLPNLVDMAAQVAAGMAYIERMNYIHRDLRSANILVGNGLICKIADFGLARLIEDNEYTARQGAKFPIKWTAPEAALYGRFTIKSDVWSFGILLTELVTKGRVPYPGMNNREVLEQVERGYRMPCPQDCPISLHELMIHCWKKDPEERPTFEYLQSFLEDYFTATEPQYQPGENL
Chain of G protein-coupled receptor kinase 6 (Homo sapiens) (P43250 whole entry, looked up): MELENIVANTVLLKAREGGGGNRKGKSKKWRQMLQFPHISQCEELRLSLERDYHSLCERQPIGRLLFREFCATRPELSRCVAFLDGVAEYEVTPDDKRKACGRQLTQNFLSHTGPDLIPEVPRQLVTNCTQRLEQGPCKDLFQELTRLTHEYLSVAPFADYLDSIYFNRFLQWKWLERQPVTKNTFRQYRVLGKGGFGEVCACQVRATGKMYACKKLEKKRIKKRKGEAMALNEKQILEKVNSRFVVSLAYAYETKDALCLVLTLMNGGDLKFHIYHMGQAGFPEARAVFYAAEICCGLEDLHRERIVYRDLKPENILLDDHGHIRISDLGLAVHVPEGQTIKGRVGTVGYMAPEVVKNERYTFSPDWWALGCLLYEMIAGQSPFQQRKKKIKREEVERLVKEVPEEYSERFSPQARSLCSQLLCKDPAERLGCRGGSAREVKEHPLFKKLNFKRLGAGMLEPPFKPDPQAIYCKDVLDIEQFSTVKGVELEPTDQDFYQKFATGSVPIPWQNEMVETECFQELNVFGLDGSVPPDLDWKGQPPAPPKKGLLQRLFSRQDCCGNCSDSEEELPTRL

For the molecule `O=C1NC(=O)c2c1c1c3ccccc3[nH]c1c1[nH]c3cc(Br)ccc3c21`, the residual activity in assay [1] turned out to be 3%; in assay [2] it was 78%; in assay [3] it was 68%; in assay [4] it was 85%; in assay [5], 62%; in [6] it was 88%. In addition, the residual activity in assay [7] came to 74%; in [8], 89%; in assay [9] it was 89%; in assay [10] it was 96%; in assay [11], 79%; in assay [12] it was 92%. In addition, the residual activity in [13] stood at 30%; in [14], 103%; in assay [15], 57%; in assay [16], 102%; in [17], 96%; in [18], 101%. In addition, the residual activity in assay [19] was 85%; in assay [20] it was 92%.

As to `CC(C)n1cnc2/c(=N/c3cccc(Cl)c3)nc(NCCO)[nH]c21`, the residual activity came out at 5% in [1]; 83% in [2]; 39% in assay [3]; 21% in [4]; 3% in assay [5]; 35% in assay [6]. Also, the residual activity in assay [7] came out at 19%; in assay [8], 61%; in [9] it was 53%; in assay [10] it was 76%; in assay [11], 20%; in assay [12] it was 98%. The residual activity in assay [13] came to 69%; in [14], 122%; in [15], 88%; in assay [16] it was 98%; in [17] it was 73%; in assay [18], 89%. The residual activity in assay [19] amounted to 56%.

Regarding `Oc1ccc(-c2nc(-c3ccc(F)cc3)c(-c3ccncc3)[nH]2)cc1`, the residual activity in assay [1] was determined as 29%; in [2], 79%; in assay [3], 58%; in [4], 83%; in assay [5], 27%; in assay [6] it was 106%. The residual activity in assay [7] worked out at 87%; in assay [8] it was 100%; in [9] it was 97%; in [10] it was 121%; in [11] it was 96%; in assay [12], 95%. Further, the residual activity in assay [13] is 42%; in assay [14], 88%; in [15], 28%; in assay [16], 103%; in assay [17], 96%; in assay [18], 99%. Further, the residual activity in [19] was found to be 95%; in [20], 106%.

As for `Oc1n[nH]c2nnc(-c3c(-c4ccccc4)nn4ccccc34)cc12`, the residual activity in assay [1] amounted to 60%; in assay [2] it was 49%; in [3], 15%; in assay [4] it was 75%; in assay [5], 77%; in assay [6], 82%. Further, the residual activity in [7] amounted to 75%; in [8], 97%; in [9], 85%; in [10] it was 85%; in assay [11], 82%; in assay [12] it was 100%. Moreover, the residual activity was 83% in assay [13]; 113% in assay [14]; 106% in assay [15]; 98% in [16]; 95% in assay [17]; 95% in [18]. Besides, the residual activity in [19] turned out to be 92%; in assay [20], 98%.

With `O=c1c2ccccc2[nH]c(=S)n1CCN1CCC(=C(c2ccc(F)cc2)c2ccc(F)cc2)CC1`, the residual activity turned out to be 92% in [1]; 69% in assay [2]; 84% in assay [3]; 89% in assay [4]; 46% in assay [5]; 93% in [6]. Further, the residual activity came to 82% in assay [7]; 89% in assay [8]; 90% in assay [9]; 93% in assay [10]; 97% in assay [11]; 102% in assay [12]. Moreover, the residual activity in assay [13] came out at 142%; in [14], 99%; in assay [15], 123%; in [16], 94%; in assay [17] it was 106%; in assay [18] it was 102%. For the same molecule, the figures for the residual activity in assay [19] and in [20] were 94% and 100%, respectively.

On to `O=C1c2ccccc2-[n+]2ccc3c([nH]c4ccccc43)c21`, for which the residual activity amounted to 25% in assay [1]; 68% in assay [2]; 58% in assay [3]; 77% in [4]; 76% in [5]; 75% in assay [6]. The residual activity in assay [7] came to 73%; in assay [8] it was 91%; in assay [9] it was 90%; in assay [10] it was 91%; in [11], 84%; in assay [12], 107%. Further, the residual activity is 103% in [13]; 120% in assay [14]; 103% in assay [15]; 97% in assay [16]; 90% in [17]; 96% in assay [18]. Further, the residual activity in assay [19] was determined as 91%; in assay [20], 77%.

Take `COc1cc2ncnc(Nc3ccc(O)c(Br)c3)c2cc1OC`: the residual activity in [1] came out at 2%; in assay [2], 63%; in assay [3] it was 22%; in assay [4], 49%; in [5], 9%; in assay [6], 52%. The residual activity in assay [7] came to 18%; in [8], 89%; in assay [9], 78%; in [10] it was 75%; in assay [11], 69%; in [12] it was 116%. Moreover, the residual activity in assay [13] came to 108%; in assay [14] it was 89%; in [15], 86%; in [16], 97%; in assay [17], 104%; in [18] it was 87%. Moreover, the residual activity in [19] was 75%; in [20], 95%.
